Compound activity as filed in PubChem.
This is a sample that favours compounds with a hit; in the whole collection about 9.2% have one here.
Rab9 prom act = Rab9 promoter activation | Huh7 Rab9 promoter-luciferase reporter, luminescence, 24 h | Potency, µM (top dose mostly 9.22 µM), for inactives: at the top dose activation, negative = inhibition, usual class: activators | 320,000 compounds, 2.8% hits; also: % of control where 0% means no effect; nearly all actives have a fitted effect of over 60% in size
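Cells were plated at 1500 per well in reduced-serum medium with 10% FBS and left 2 h. Compound in DMSO was then added for 24 h at 37 °C. Reporter signal was read by luminescence after 10 min with luciferase detection reagent.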
NPC1 prom act = NPC1 promoter activation; 320,000 compounds, 2.4% hits; Potency, µM (series often up to 9.22 µM), without a hit: at the highest dose activation, usual class: activators; Huh7 NPC1 promoter luciferase reporter, 24 h; AID 485313; also: % of control where 0% means no effect; nearly all actives have a fitted effect of over 60% in size
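Huh7 reporter cells (NPC1 promoter driving luciferase) are dosed with compound for 24 h at 37 °C, 5% CO2; luciferase detection reagent is then added and luminescence measured after 10 min at ambient temperature.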
SMN2 splice up = increases expression of the SMN2 splice variant. HEK293 SMN2-luciferase splicing reporter, luminescence, 30-36 h. Potency, µM (highest dose often 46.1 µM), for inactives: at the highest dose activity change, positive = activation, usual class: activators. 210,000 compounds, 2.8% hits. AID 1458; also: % of control where 0% means no effect; nearly all actives have a fitted effect of over 55% in size
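qHTS luciferase splicing reporter: luminescence rises when SMN2 exon 7 is included in transfected HEK293 cells. Compound exposure lasted 30-36 h at 37C, with 4.5 mM final sodium butyrate as control, followed by a ONE-Glo read.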
ELG1 genotoxic = inducers of genotoxicity in HEK293T ELG1-luciferase cells | Potency, µM (top dose mostly 46 µM), inactives show at the top dose activity change, positive = activation, most hits filed as activators | 330,000 compounds, 1.3% hits | HEK293T ELG1-luciferase reporter, luminescence, 16 h; also: % of control where 0% means no effect; nearly all actives have a fitted effect of over 60% in size
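Cells (2,000/well) expressing the ELG1-luciferase fusion are dosed by pin tool and kept 16 hr at 37 °C, 5% CO2. Signal comes from ONE-Glo luciferase reagent after 30 min at room temperature.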
FLuc modulator = firefly luciferase modulation, counter-screen for miR-21 project; P08659; purified FLuc, Km substrates, luminescence inhibition; Potency, µM (doses to about 57.5 µM), without a hit: at the top dose activity change, negative = inhibition, actives largely listed as inhibitors; 360,000 compounds, 6.9% hits; AID 588342;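 also: plate controls were vehicle for no effect and reference inhibitor for full effect; nearly all actives have a fitted effect of over 55% in size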
Target sequence (P08659 whole entry, looked up): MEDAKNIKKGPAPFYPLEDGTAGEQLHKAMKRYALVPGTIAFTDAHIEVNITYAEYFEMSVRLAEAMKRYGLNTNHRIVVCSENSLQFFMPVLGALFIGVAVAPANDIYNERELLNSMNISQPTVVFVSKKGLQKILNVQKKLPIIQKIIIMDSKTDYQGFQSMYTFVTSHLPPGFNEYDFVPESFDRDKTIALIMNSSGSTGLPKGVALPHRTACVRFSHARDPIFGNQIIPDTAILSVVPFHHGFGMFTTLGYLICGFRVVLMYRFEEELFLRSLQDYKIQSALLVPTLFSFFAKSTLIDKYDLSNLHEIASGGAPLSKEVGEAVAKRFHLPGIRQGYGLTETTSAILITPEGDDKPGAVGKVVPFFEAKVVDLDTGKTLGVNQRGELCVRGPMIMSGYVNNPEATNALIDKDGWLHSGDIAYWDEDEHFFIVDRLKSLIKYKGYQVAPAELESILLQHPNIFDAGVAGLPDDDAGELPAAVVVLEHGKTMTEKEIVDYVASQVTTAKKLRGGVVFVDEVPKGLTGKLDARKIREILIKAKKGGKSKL
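Purified P. pyralis luciferase (10nM final) with 10uM D-luciferin and 10uM ATP (Km levels) in 50mM Tris acetate pH 7.5, 10mM Mg acetate, 0.01% Tween-20, 0.05% BSA; qHTS 6-point titration, ~60 µM downward; luminescence read.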
ELG1 repair inh = inhibitors of ELG1-dependent DNA repair in HEK293T cells | AID 504467 | HEK293T ELG1-luciferase reporter, luminescence, 16 h; DNA damage induced by 5-fluorouridine | Potency, µM (highest dose often 46.1 µM), for the others: at the highest dose activity change, negative = inhibition, hits mostly inhibitors | 330,000 compounds, 2.3% hits; also: % is scaled to controls: 0 for no effect and ±100 for the full control effect; nearly all actives have a fitted effect of over 55% in size
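Luminescence from the luciferase reporter, measured 30 min after ONE-Glo reagent at room temperature, was the read-out. Beforehand, 2,000 cells per well were exposed for 16 hr at 37 °C to 5-fluorouridine together with compound or vehicle.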
An asterisk follows results filed as active; ? = inconclusive; nt = no result shown; [ ] = another dose, or the depositor's remark. Calls follow the shape of the dose curve; as a rule, active = well fitted curve in the direction sought with a large enough effect; inconclusive = small, poorly fitted or top-dose-only effect, or another doubt; inactive = no such curve, though single readings can be large; an effect the other way counts as inactive or inconclusive. Potency is read from the fitted curve at half-maximal effect.

SMILES	Rab9 prom act	NPC1 prom act	SMN2 splice up	ELG1 genotoxic	FLuc modulator	ELG1 repair inh
O=c1c(-c2ccccc2)n[nH]c2ccccc12	3.55µM*	2.24µM*	nt	0.0%	9.53µM*	?
CN(C)c1ccc(C(=O)Nc2cccc(S(=O)(=O)NC3=NCCCCC3)c2)cc1	26.0%	17.1%	nt	8.9%	nt	?
CC(C)(C)c1ccc(OCc2nnc(-c3ccccc3)o2)cc1	nt	nt	-0.6%	nt	?	nt
CCn1c(C)nc2cc(C(=O)NN=C(C)c3ccc(C#N)cc3)ccc21	nt	nt	nt	-1.7%	nt	-14.1%
N#Cc1c(/N=C/c2ccco2)sc2c1CCCCC2	3.55µM*	0.794µM*	-9.5%	?	0.169µM*	?
CCNc1ccccc(-c2ccc3ccccc3n2)c1=O	?	?	11.2µM*	?	12µM*	?
O=C(COc1ccc2cc(-c3ccccc3)c(=O)oc2c1)NCC1CCC(C(=O)O)CC1 (stereo not given)	2.4%	-1.4%	nt	9.2%	6.01µM*	?
Cc1ccc(NC(=O)CSc2nccn2Cc2ccco2)cc1	4.47µM*	?	nt	?	19µM*	?
C/C(=N\NC(=O)C(N)=O)c1ccc(NC(=O)c2cccs2)cc1	?	26.9%	?	?	?	?
O=c1c2cc3c(nc2ncn1Cc1ccccc1F)CCCC3	nt	nt	nt	nt	-7.3%	nt
CCn1c(C)nc2cc(C(=O)N/N=C/c3ccc(OC)cc3)ccc21	-4.1%	-1.0%	-5.5%	2.7%	?	-8.6%
COC(=O)c1sccc1NC(=O)Nc1ccc(Cl)c(Cl)c1	-3.2%	-2.1%	12.6µM*	17.6%	?	?
Cc1ccc(NC(=O)c2c(C)nc(Nc3nc4ccccc4o3)nc2C)cc1	-1.2%	-0.6%	-8.2%	1.7%	0.7%	10.9%
NS(=O)(=O)c1cc(C(=O)Nc2ccc3c(c2)CCC3)ccc1Cl	3.98µM*	3.55µM*	nt	10.3µM*	16.9µM*	?
COc1ccc(C(=O)COC(=O)CCn2nnc(-c3cccc(O)c3OC)n2)cc1	4.4%	-1.3%	-0.8%	11.5%	9.53µM*	-0.1%
O=C1c2cccnc2C(=O)N1c1cccc([N+](=O)[O-])c1	-0.7%	-2.9%	nt	-0.3%	-1.0%	4.0%
CCCCNC(=O)c1ccc2c(=O)n(-c3ccccc3)c(=O)[nH]c2c1	nt	nt	1.3%	nt	-0.2%	nt
CCCCC(=O)OCC(=O)c1ccc(OCC)cc1	10.5%	17.1%	-5.4%	4.6%	0.849µM*	?
CCN(CC(=O)Nc1c(F)cccc1F)C(=O)CCN1C(=O)C2CCCCC2C1=O (stereo not given)	-7.6%	-2.9%	nt	0.1%	-1.3%	2.3%
COC(=O)Cc1ccc(NC(=S)NNC(=O)c2ccccc2Br)cc1	-1.4%	-2.5%	-9.7%	0.3%	-0.7%	5.3%
C#Cc1ccc([C@@H]2C=C(C(=O)N3CCOCC3)O[C@H](OCCCCO)C2)cc1	1.1%	-3.3%	nt	8.8%	3.6%	12.7%
Fc1ccc2c(c1)[C@H]1OCC[C@H]1[C@@H](c1ccco1)N2	1.5%	-2.1%	-22.3%	0.7%	-0.9%	8.3%
COc1ccccc1NC(=O)Cn1nnc(C(=O)Nc2ccccc2)c1N	-3.8%	2.0%	-17.9%	-8.0%	-2.8%	25.4%
COc1ccc(C(=O)Nc2cccc(-c3nc4cccnc4s3)c2C)c(OC)c1	nt	nt	nt	nt	-17.3%	nt
CCOc1ccc(N=C2NC(=O)S/C2=C\c2ccc(N(C)C)cc2)cc1	?	4.47µM*	11.2µM*	?	12µM*	?
SMILES	Rab9 prom act	NPC1 prom act	SMN2 splice up	ELG1 genotoxic	FLuc modulator	ELG1 repair inh
CC(=O)c1c(C)[nH]c(C(=O)N2CCN(c3cc(Cl)ccc3C)CC2)c1C	-15.3%	-22.8%	7.1%	-17.2%	5.7%	3.66µM*
O=C(Nc1cnc2ccccc2c1)c1ccco1	0.631µM*	1.41µM*	14.1µM*	?	7.57µM*	?
CC(=O)c1ccc(NC(=O)c2ccc(N3CCCC3=O)cc2)cc1	-0.6%	1.1%	nt	2.2%	-12.1%	?
CC(C)CNS(=O)(=O)c1cc(C(=O)O)c(Cl)cc1Cl	-1.7%	-3.7%	nt	2.2%	-1.4%	?
O=C1CCC(C(=O)N2CCCCCC2)CN1Cc1cccc(C(F)(F)F)c1 (stereo not given)	-1.0%	-4.8%	nt	-1.4%	1.8%	-3.7%
CCOC(=O)c1ccc2nc(C)c(CC)c(Cl)c2c1	-12.6%	8.5%	nt	-0.1%	?	?
COCc1cc(C)nc(OC)c1C(N)=O	-2.6%	-4.6%	25.6%	-0.2%	0.4%	-18.1%
COC(=O)C1=CN(c2cccc(C)c2)C=C(C(=O)OC)C1c1cc(OC)c(O)c([N+](=O)[O-])c1	-2.4%	-2.9%	-4.4%	-7.5%	16.9µM*	0.7%
CC(NC(=O)C12CC3CC(CC(C3)C1)C2)C(=O)N/N=C/C1=C(N2CCOCC2)C(=C\c2cccc([N+](=O)[O-])c2)/CC1 (stereo not given)	-2.6%	-3.7%	-0.2%	-3.1%	0.7%	6.51µM*
CSc1ccc(/C=N/Nc2cccc(C(=O)O)c2)cc1	0.0891µM*	?	0.251µM*	0.073µM*	0.0757µM*	?
Cc1nnc(SCC(=O)Nc2ccccc2C(=O)NC2CC2)s1	-1.4%	-3.1%	16.6%	-0.1%	-2.4%	21.5%
CCc1nc(Nc2ccc3c(c2)OCCO3)c2oc3ccccc3c2n1	-4.1%	-0.6%	-41.6%	-13.3%	26.9µM*	?
COc1ccc(C(=O)Sc2ccc(Cl)cc2)cc1OC	-4.2%	-13.8%	2.8%	-1.4%	2.69µM*	7.9%
O=C(OCC(=O)c1ccc[nH]1)c1ccc(Br)cc1	3.0%	-0.3%	nt	3.2%	?	23.0%
CCOC(=O)c1cc(-c2ccc(OC)cc2)n[nH]1	?	?	nt	?	16.9µM*	?
CCC(C)c1ccccc1NC(=O)COC(=O)c1ccc2[nH]c3c(c2c1)CCCC3 (stereo not given)	-1.8%	-5.4%	-15.9%	-12.7%	-17.8%	20.6µM*
Cc1ccccc1-c1nc2cc(N)ccc2o1	0.355µM*	0.891µM*	6.31µM*	?	2.39µM*	?
CC1CCOC(c2coc3ccccc3c2=O)O1 (stereo not given)	?	?	10µM*	?	13.5µM*	?
